Our source for the Potency values is PubChem BioAssay (NCATS).

Records with an inconclusive call do not appear. Entries that show only a call come without a potency. Active and inactive are the calls of the source. Calls follow the shape of the dose curve; as a rule, active = well fitted inhibition curve with a large enough effect; inconclusive = small, poorly fitted or top-dose-only effect; inactive = no such curve, though single readings can be large or run the other way. Where a SMILES comes first, the peptide text is derived from it. The star is where a group is joined. AFC = O=c1cc(C(F)(F)F)c2ccc(N*)cc2o1

Test [1] concerns Zika virus NS2B-NS3 protease (unlinked complex). Briefly: Primary screen GU Rhodamine qHTS for Zika virus inhibitors: Unlinked NS2B-NS3 protease assay (AID 1347159). Also: nearly all actives have a fitted effect of over 60% in size. The method in brief: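 Unlinked NS2B/NS3, 25 nM; Rhod110 peptide, 1.5 microM; compounds, up to 114 microM. Reaction run 15 min at RT in 10 mM Tris-HCl pH 8.0, 0.01% Tween 20; kinetic fluorescence change fitted with a 4-parameter Hill model.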
(qHTS replaces the single test concentration by a dilution series.)

Test [2] has as its system Zika virus NS2B-NS3 protease (linked construct). Briefly: Primary screen NINDS Rhodamine qHTS for Zika virus inhibitors (AID 1347160). Also: nearly all actives have a fitted effect of over 55% in size. Also: potency is read from the fitted curve at half-maximal effect. The method in brief: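 Single-chain NS2B-NS3 protease, 25 nM, pH 8.0; compounds preincubated 15 min. Activity: Rhodamine110 release from 1.5 microM substrate over 15 min, room temperature, data fitted to 4-parameter Hill.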

In the case of `CC(C)(C)c1cc(Br)cc([C@H](CC(=O)O)NC(=O)CNC(=O)c2cc(O)cc(NC3=NCC(O)CN3)c2)c1` (some centres not stated), the Potency entry in test [1] and in test [2] was “inactive” throughout.

Consider `CC1=CC(=O)CC2C1(O)CCC(C)C21CC(c2ccoc2)OC1=O` (configuration not stated), for which the Potency result in test [1] and in test [2] was “inactive” throughout.

As for `CC1=CC(=O)C(=C(C)C)CC2C1CCC2(C)O` (configuration not stated), the Potency entry in test [1] and in test [2] was “inactive” throughout.

Consider `CC1=CC(=O)CC(C)(CO)C1(O)/C=C/C(C)O[C@@H]1O[C@H](CO)[C@@H](O)[C@H](O)[C@H]1O` (some centres not stated), for which the Potency entry in test [1] and in test [2] was “inactive” in each case.

As for `CC(=O)N[C@@H](Cc1c[nH]c2ccccc12)C(=O)N[C@@H](CCC(=O)O)C(=O)N[C@@H](Cc1cnc[nH]1)C(=O)N[C@@H](CC(=O)O)C(=O)Nc1ccc2c(C(F)(F)F)cc(=O)oc2c1` (Ac-WEHD-{AFC}), the Potency entry in test [1] and in test [2] was “inactive” each time.

For the compound `CC(C)CC1NC(=O)C2CC3(O)c4ccccc4NC3N2C1=O` (configuration not stated), the Potency result in test [1] and in test [2] was “inactive” in each case.

Take `CCOC(=O)c1sc(NC(=O)[C@H](C(C)C)n2c(=O)[nH]c3ccccc3c2=O)nc1C`: the Potency entry in test [1] and in test [2] was “inactive” in each case.

For the compound `C=C1C(=O)O[C@@H]2C/C(C)=C\C(=O)/C=C(\C)[C@@H](OC(=O)/C(C)=C\C)[C@H](O)[C@@H]12`, the Potency entry in test [1] and in test [2] was “inactive” in each case.

In the case of `C=CC(C)(C)C12C=C(OC)C(=O)N3C(C(C)C)C(=O)NC31N(OC)c1ccccc12` (configuration not stated), the Potency result in test [1] and in test [2] was “inactive” in each case.

As to `COc1ccc(CN2C(=O)C(=O)c3cc(S(=O)(=O)N4CCC[C@H]4COc4cccnc4)ccc32)cc1`, the Potency entry in test [1] and in test [2] was “inactive” each time.

With `CC1=C(COC2OC(CO)C(O)C(O)C2O)C(C(CO)C(=O)O)CC1` (configuration not stated), the Potency entry in test [1] and in test [2] was “inactive” each time.

As to `COC(=O)C1=CO[C@@H](O[C@@H]2O[C@H](CO)[C@@H](O)[C@H](O)[C@H]2O)[C@@H]2C(CO)=CC[C@]12O`, the Potency entry in test [1] and in test [2] was “inactive” each time.

For the compound `CC1(C=O)CC[C@]2(C(=O)O[C@@H]3O[C@H](CO)[C@@H](O)[C@H](O)[C@H]3O)CC[C@]3(C)C(=CCC4[C@@]5(C)C[C@H](O)[C@H](O[C@@H]6OC[C@@H](O)[C@H](O)[C@H]6O)[C@@](C)(CO)C5CC[C@]43C)C2C1` (some centres not stated), the Potency entry in test [1] and in test [2] was “inactive” in each case.

For the compound `C[C@H]1[C@H](O)O[C@@H]2O[C@@]3(C)CC[C@H]4[C@H](C)CC[C@@H]1[C@@]24OO3`, the Potency result in test [1] and in test [2] was “inactive” each time.

In the case of `CN(C)CCn1cc(S(=O)(=O)c2cccc(F)c2)c2cccnc21`, the Potency result in test [1] and in test [2] was “inactive” throughout.

Consider `CC(C)C(NC(=O)c1ccc2ccccc2n1)C(=O)NC(CC(=O)O)C(=O)COc1c(F)cccc1F` (configuration not stated), for which the Potency entry in test [1] and in test [2] was “inactive” in each case.

Consider `O=C(O)c1cccc(S(=O)(=O)N2CCc3ccccc3C2)c1`, for which the Potency result in test [1] and in test [2] was “inactive” in each case.

For `COc1c2c(c(C)c3c1C(=O)OC3)OC1(C)CC(O)C(C(C)(C)O)C(C)(CCC(=O)O)C1C2` (configuration not stated), the Potency result in test [1] and in test [2] was “inactive” each time.

Regarding `C=C1C(OC(C)=O)CCC2(C)CC3(OC)OC(=O)C(C)=C3CC12` (configuration not stated), the Potency entry in test [1] and in test [2] was “inactive” throughout.

Consider `CC1(C)CC[C@]2(C(=O)O)CC[C@]3(C)C(=CCC4[C@@]5(C)CC[C@H](O[C@@H]6O[C@H](CO)[C@@H](O)[C@H](O)[C@H]6O[C@@H]6O[C@H](CO)[C@@H](O)[C@H](O)[C@H]6O)[C@@](C)(CO)C5CC[C@]43C)[C@@H]2C1` (some centres not stated), for which the Potency result in test [1] and in test [2] was “inactive” each time.

As to `CCOc1ccc(S(=O)(=O)n2c(C)nc3ccccc32)cc1`, the Potency entry in test [1] and in test [2] was “inactive” throughout.

Take `Cc1ccc(NC(=O)C(=O)NC2CC(C)(C)NC(C)(C)C2)cc1`: the Potency entry in test [1] and in test [2] was “inactive” throughout.

For `CON(C)C(=O)[C@H](O)[C@H](Cc1ccccc1)NC(=O)c1cc2cc(Cl)ccc2[nH]1`, the Potency result in test [1] and in test [2] was “inactive” in each case.

As to `O=C1OCc2cc3cccc(O[C@@H]4O[C@H](CO)[C@@H](O)[C@H](O)[C@H]4O)c3c(O)c21`, the Potency entry in test [1] was “inactive”. The Potency in test [2] was 11.2 µM (active).

On to `COCCOc1ccc(N2CCN(CCn3ncc4c3nc(N)n3nc(-c5ccco5)nc43)CC2)cc1`, for which the Potency result in test [1] and in test [2] was “inactive” in each case.

Take `COc1cc(Nc2nc3c(s2)CCCC3c2ccc(F)cc2)ccc1-n1cnc(C)c1` (configuration not stated): the Potency result in test [1] and in test [2] was “inactive” throughout.
